Shown are actives, neighbours in structure and some others; about 1.5% of the full set was active somewhere.
C-LANA FP: KSHV C-LANA DNA binding inhibition; MBP-C-LANA/FAM-LBS DNA binding, fluorescence polarization; inhibition, % at 9 µM; hit rate 0.078% among 340,000; AID 504423;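 active means highest replicate inhibition at or above 60% at 9 µM, even if other replicates fall short; inactive means all replicates below 60% inhibition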
EBV gp42 inh: EBV gp42 inhibition. Fluorescence polarization binding assay, mP read-out. inhibition, % (tested at 21.74 µM). hit rate 0.42% among 220,000; in the data active means inhibition above about 50%
E coli Lon inh: inhibitors of E. coli Lon protease; purified E. coli Lon protease, fluorescence polarization; inhibition, % at 7.94 µM; hit rate 0.42% among 360,000; AID 602123; in the data active means inhibition above about 13%, passing the limit was not always enough
Keap1-Nrf2 PPI: inhibitors of human Keap1-Nrf2 protein-protein interaction | Q14145 | Keap1 Kelch-Nrf2 peptide fluorescence polarization, 1536-well | inhibition, % at 9.4 µM | hit rate 0.15% among 340,000; in the data active means inhibition above about 12%;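 further: human Keap1 Kelch domain with fluorescein labeled Nrf2 9mer peptide probe; higher means more block of Keap1 binding to Nrf2 peptide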
LANA-H2A inh: blocks KSHV LANA binding to histone H2A/H2B | Q9QR71 | cell-free LANA-H2A/H2B peptide, fluorescence polarization | inhibition, % (concentration not given with the values) | hit rate 0.6% among 320,000 | AID 2629; in the data active means inhibition mostly above about 10%, no sharp cut-off; inactive means mostly below about 6.7%
GLD-1 RNA inh: GLD-1-TGE RNA interaction inhibition (C. elegans); Q17339; purified GLD-1 + fluorescein TGE RNA, fluorescence polarization; inhibition, % at 5.96 µM; hit rate 0.44% among 320,000;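 active means percent inhibition above a per-plate cutoff, the plate mean of test compounds plus 3 SD, cut at about 30% in these data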
Numbers stand for hits; n = inactive; u = inconclusive; x = no result shown; + = active, no number.

SMILES	C-LANA FP	EBV gp42 inh	E coli Lon inh	Keap1-Nrf2 PPI	LANA-H2A inh	GLD-1 RNA inh
CCCN(CCC)C(=O)c1ccc2c(c1)N(CC)C(=O)c1ccccc1S2(=O)=O	n	x	n	n	n	72
Cc1cc(=O)oc2cc(OC(C)C(=O)NCC3CCC(C(=O)O)CC3)ccc12 (stereo unspecified)	n	x	n	n	n	n
C[C@@H]1CN([C@H](C)CO)C(=O)CCCn2cc(nn2)CO[C@H]1CN(C)C(=O)C1CCCCC1	x	x	n	x	x	x
C=CCOc1ccc(C2C(C(=O)c3cccs3)=C(O)C(=O)N2c2nnc(C)s2)cc1 (stereo unspecified)	n	x	n	n	n	74
O=C(O)CCC(=O)Nc1ccccc1C(=O)N1CCN(c2ccc(Cl)cc2)CC1	n	n	n	n	n	n
Nc1cc(C(=O)O)c(N)c2c1C(=O)c1ccccc1C2=O	n	119	51	u	n	112
CC(=O)c1ccc(Nc2c3c(nc4ccccc24)CCCC3)cc1	n	85.5	n	n	n	n
Cc1cccc(Nc2nnc(SCC(=O)c3c(N)n(C4CC4)c(=O)[nH]c3=O)s2)c1	n	x	n	n	n	n
O=C(COC(=O)c1cc(S(=O)(=O)N2CCOCC2)ccc1F)NC1CCCCC1	n	x	n	n	x	n
CCCCC(=O)Nc1ccc(NC(=O)c2ccco2)cn1	n	x	n	n	11.3	n
CC(C)(C)[C@]1(O)CCN2C[C@H]3c4ccccc4CCc4cccc(c43)[C@@H]2C1	n	n	n	n	24	n
Cc1ccc(S(=O)(=O)N/N=C/c2c[nH]c3ccccc23)cc1	n	n	n	n	n	n
COc1ccccc1-n1c(SC(C)C(=O)NCC2CCCO2)nc2cc(Cl)ccc2c1=O (stereo unspecified)	n	x	n	n	n	n
COc1cccc(OCCOc2c(OC)cccc2OC)c1	n	n	n	n	14.0	n
Cc1ccc(S(=O)(=O)Oc2ccccc2/C=N/NC(N)=S)cc1	n	n	n	n	n	n
O=[N+]([O-])c1cccc(-c2cn3nc(-c4ccccc4)c(-c4ccccc4)nc3n2)c1	n	71.9	n	n	n	n
Oc1ccc(/C=N/N=C/c2ccc(O)c(O)c2)cc1O	77	x	n	n	n	n
COc1cccc(N(CC(=O)NCC2CCCO2)C(=O)CCC(=O)Nc2nccs2)c1 (stereo unspecified)	n	n	n	n	29.0	n
CC(C)[C@H](NC(=O)c1ccc(Cl)cc1Cl)C(=O)NNc1cccc(C(=O)O)c1	n	x	n	n	15	n
Cc1nnc(NC(=O)C2CC(=O)N(c3ccc4c(c3)OCCO4)C2)s1 (stereo unspecified)	n	x	n	n	21	n
Cc1ccc2oc(=O)c(/C=C(\O)c3ccccc3)nc2c1	n	59	n	n	n	n
CCOc1ccc(NC(=S)NCCCN2CCN(C3CCCCC3)CC2)cc1	n	n	n	n	+	n
Cc1ccc(N2C(=O)N(CC(=O)Nc3ccc(C)c(C)c3[N+](=O)[O-])C(=O)C2C)cc1 (stereo unspecified)	n	n	n	n	130	n
O=C(CN1CCN(S(=O)(=O)c2cccc(Br)c2)CC1)NCCc1cccs1	n	x	n	n	n	n
O=C(N/N=C/c1c[nH]c2ccccc12)c1cc(Cl)ccc1O	n	x	n	n	n	n
SMILES	C-LANA FP	EBV gp42 inh	E coli Lon inh	Keap1-Nrf2 PPI	LANA-H2A inh	GLD-1 RNA inh
NC(=O)c1c(NC(=O)Cn2nc(C(=O)O)c3ccccc3c2=O)sc2c1CCC2	n	n	n	n	n	n
Cn1nc(C(F)(F)F)cc1-c1ccc(/C=C(\C#N)C(=O)c2ccccc2)s1	n	n	n	u	20	n
CN(C)c1ccc(/C=C/c2ccc3ccccc3n2)cc1	n	n	n	n	n	n
CC(CN1CCCCC1)NC(=O)c1scnc1-c1ccccc1 (stereo unspecified)	x	x	n	x	x	x
O=C(c1ccc(F)cc1)[C@@H]1[C@@H](C(=O)c2ccccc2)[C@@]2(C(=O)Nc3ccccc32)[C@H]2c3ccccc3C=CN12	x	n	x	x	n	34
O=[N+]([O-])/C(C(Cl)=C(Cl)Cl)=C1\Nc2ccccc2O1	n	n	n	n	n	n
CCOC(=O)CN1C=C(c2ccc3ccccc3n2)C(C[N+](=O)[O-])c2ccccc21 (stereo unspecified)	n	n	115	n	n	n
C=C1C(=O)C23C(O)C1CCC2C12CCCC(C)(COC(C)=O)C1C(O)C3(O)OC2 (stereo unspecified)	n	x	n	n	x	x
O=[N+]([O-])c1cccc(S(=O)(=O)Nc2nc3ccccc3nc2Nc2cccc(S(=O)(=O)N3CCCCC3)c2)c1	n	n	n	n	x	x
CN(CCC1CCOCC1)C(=O)CC1C(=O)NCCN1Cc1c(F)cccc1Cl (stereo unspecified)	n	x	n	n	40	n
CC(C)C(=O)Nc1cccc(NC(=S)NC(=O)c2cccs2)c1	n	x	n	n	n	n
CCOC(=O)Cc1ccc(Nc2nc3cc(-c4sccc4C)sc3c(=O)n2C)cc1	x	x	n	x	x	x
CS(=O)(=O)N1CCN(C(=O)c2cc(-c3ccccc3)nc3ccccc23)CC1	n	n	n	n	9.7	n
O=C(NCC1CCCO1)C1CCN(S(=O)(=O)Cc2ccccc2)CC1 (stereo unspecified)	n	n	n	n	n	151
O=C(Cn1ccc2cc(S(=O)(=O)N3CCCC3)ccc21)NCCc1ccccc1	n	x	n	n	12	n
CC(C)Oc1cc(F)ccc1-c1cc(C(=O)NCCCn2ccnc2)[nH]n1	x	x	n	x	x	x
Cc1ccc(/C=C/C(=O)O)cc1S(=O)(=O)NCC1CCCO1 (stereo unspecified)	n	n	n	n	n	n
O=C(CSCc1cc(=O)[nH][nH]1)Nc1ccc(F)cc1	n	n	n	n	18	n
O=C(O)c1cccc(N2C(=O)c3cccc4c(Cl)ccc(c34)C2=O)c1	n	n	n	n	n	n
O=C(O)CCNC(=O)CCCn1nnc2ccccc2c1=O	n	n	n	n	92.3	n
O=C(O)c1ccc(N=Cc2c(O)ccc3oc4c(c23)CCCC4)cc1	n	n	n	n	n	n
N#Cc1c(C(F)(F)F)cc(-c2ccc(F)cc2)nc1SCC(=O)O	n	n	n	n	n	n
COc1ccc(CNC(=O)C(=O)NCC2CCCN2S(=O)(=O)c2ccccc2)cc1 (stereo unspecified)	n	x	n	n	n	n
Cn1nnnc1Sc1ccc(C(=O)O)cc1[N+](=O)[O-]	n	n	n	n	n	n
CCOC(=O)N1CCN(C(=O)c2ccccc2Oc2ccccc2)CC1	n	130	n	n	n	n
